Results: PubChem BioAssay (Tox21)
Results filed as inconclusive are left out. Active and inactive are the calls of the source. Unless noted, the call rests on the fitted dose curve; in most records, active means well fitted curve in the direction sought with a large enough effect in the repeat runs; inconclusive means weak or mixed curves; inactive means no such curve, though single readings can be large; an effect the other way counts as inactive or inconclusive.

Key:
[1] = qHTS assay to identify small molecule agonists of the sonic hedgehog signaling (Shh) pathway - cell viability counter screen (AID 1259366); further: nearly all actives have a fitted effect of over 50% in size
Summary of the method: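 Cytotoxicity counter screen: CellTiter-Fluor reagent added after 23 h compound exposure, then 1 h at 37C and fluorescence read. Cells were 3T3 Gli1-Luc, seeded 2,000 per well and dosed 4 h post-plating.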

[2] = qHTS assay to identify small molecule antagonists of the sonic hedgehog signaling (Shh) pathway - cell viability counter screen (AID 1259367); further: nearly all actives have a fitted effect of over 55% in size
Summary of the method: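 After a 4 hr settling period, 3T3 Gli1-Luc cells were treated with DMSO-dissolved chemicals and conditioned medium, kept 24 hr at 37C in 5% CO2, and assayed for viability by CellTiter-Fluor fluorescence following 1 hr reagent incubation.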

[3] = qHTS assay to identify small molecule agonists of the sonic hedgehog signaling (Shh) pathway (AID 1259368; calls by dose curve;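 further: NIH/3T3-derived 3T3Gli1-Luc cells carrying a stable Gli1-driven firefly luciferase reporter; series mostly up to about 92 µM; nearly all actives have a fitted effect of over 15% in size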)
Summary of the method: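 NIH/3T3-derived 3T3Gli1-Luc cells with stably integrated Gli1-driven firefly luciferase, 2,000 cells/well, compounds added after 4 hr. Incubated 24 hr at 37C, 5% CO2; luminescence read after 30 min with luciferase reagent at room temperature.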

[4] = target: Estrogen receptor beta (Homo sapiens) (UniProt Q92731); assay: qHTS assay to identify small molecule agonists of the estrogen receptor beta (ER-beta) signaling pathway (AID 1259377; active means well fitted activation curve with a large enough effect in the signal ratio in the repeat runs, not every such curve was filed as active; the % refers to the signal ratio)
Estrogen receptor beta (Homo sapiens), sequence (Q92731 whole entry, looked up): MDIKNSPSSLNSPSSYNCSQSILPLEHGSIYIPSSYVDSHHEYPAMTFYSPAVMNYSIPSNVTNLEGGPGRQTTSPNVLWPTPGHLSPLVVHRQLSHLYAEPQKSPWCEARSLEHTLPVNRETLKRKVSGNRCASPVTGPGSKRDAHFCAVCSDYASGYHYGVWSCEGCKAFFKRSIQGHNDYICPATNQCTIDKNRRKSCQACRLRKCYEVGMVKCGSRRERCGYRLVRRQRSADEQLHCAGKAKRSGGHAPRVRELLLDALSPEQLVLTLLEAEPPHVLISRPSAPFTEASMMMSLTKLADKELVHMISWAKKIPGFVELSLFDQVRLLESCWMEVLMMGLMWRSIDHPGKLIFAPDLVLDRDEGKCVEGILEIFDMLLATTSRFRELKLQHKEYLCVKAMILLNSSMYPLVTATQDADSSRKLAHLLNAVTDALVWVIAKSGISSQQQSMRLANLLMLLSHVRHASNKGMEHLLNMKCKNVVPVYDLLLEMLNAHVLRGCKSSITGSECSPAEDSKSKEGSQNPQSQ
Summary of the method: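 Ratiometric beta-lactamase FRET read-out came after 2 h substrate loading at room temperature. It followed 16 h compound treatment at 37C of GripTite HEK293T cells carrying a UAS-bla reporter, plated in 2% charcoal-stripped FBS medium.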

[5] = qHTS assay to identify small molecule agonists of the androgen receptor (AR) signaling pathway in the presence of an antagonist - cell viability counter screen (AID 1259379);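 further: MDA-kb2 human breast cancer cells carrying an MMTV luciferase reporter; series mostly up to about 92 µM; nearly all actives have a fitted effect of over 25% in size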
Summary of the method: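 MDA-kb2 cells (MMTV-luciferase, AR/GR), 3,000/well, 5 h attachment, then 3.0 µM nilutamide (final) and compounds at 15 concentrations. Viability by CellTiter-Fluor fluorescence after 16 h at 37 °C, 0% CO2, in the reporter wells.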

[6] = qHTS assay to identify small molecule agonists of the estrogen receptor beta (ER-beta) signaling pathway - cell viability counter screen (AID 1259380); further: nearly all actives have a fitted effect of over 30% in size
Summary of the method: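 ER-beta-UAS-bla HEK293T cells in medium with 2% charcoal-stripped FBS, pre-incubated 6 hr, then treated 16 hr at 37C. Cytotoxicity read in the same wells by CellTiter-Glo luminescence after 30 min at room temperature.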

[7] = target: Androgen receptor (Homo sapiens) (UniProt P10275); assay: qHTS assay to identify small molecule agonists of the androgen receptor (AR) signaling pathway in the presence of an antagonist (AID 1259381; calls by dose curve; further: nearly all actives have a fitted effect of over 15% in size)
Androgen receptor (Homo sapiens), sequence (P10275 whole entry, looked up): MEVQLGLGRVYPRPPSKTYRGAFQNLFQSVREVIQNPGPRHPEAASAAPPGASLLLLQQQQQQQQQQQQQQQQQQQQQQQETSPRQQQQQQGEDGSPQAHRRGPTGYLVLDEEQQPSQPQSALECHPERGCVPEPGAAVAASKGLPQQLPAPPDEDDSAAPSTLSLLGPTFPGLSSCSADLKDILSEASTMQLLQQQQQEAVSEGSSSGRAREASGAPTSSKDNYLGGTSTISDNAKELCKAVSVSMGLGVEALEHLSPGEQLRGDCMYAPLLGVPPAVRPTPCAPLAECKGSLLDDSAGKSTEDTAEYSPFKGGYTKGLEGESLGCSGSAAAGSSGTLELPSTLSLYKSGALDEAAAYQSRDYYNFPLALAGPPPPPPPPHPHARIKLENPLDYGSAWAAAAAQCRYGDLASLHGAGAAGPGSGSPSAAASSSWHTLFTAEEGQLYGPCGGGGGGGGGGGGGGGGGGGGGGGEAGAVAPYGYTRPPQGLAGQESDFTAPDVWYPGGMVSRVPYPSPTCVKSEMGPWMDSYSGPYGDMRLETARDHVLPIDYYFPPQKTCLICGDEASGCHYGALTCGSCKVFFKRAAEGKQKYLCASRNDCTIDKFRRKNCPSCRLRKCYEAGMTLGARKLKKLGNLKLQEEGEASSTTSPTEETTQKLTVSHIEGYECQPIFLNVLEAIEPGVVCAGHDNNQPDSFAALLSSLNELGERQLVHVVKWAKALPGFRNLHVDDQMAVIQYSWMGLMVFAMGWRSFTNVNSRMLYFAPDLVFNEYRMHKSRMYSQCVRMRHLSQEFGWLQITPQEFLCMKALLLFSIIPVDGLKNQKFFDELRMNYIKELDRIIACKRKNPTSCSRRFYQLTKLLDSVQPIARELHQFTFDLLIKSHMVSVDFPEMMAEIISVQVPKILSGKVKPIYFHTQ
Summary of the method: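 MDA-kb2 cells carrying MMTV-luciferase (AR/GR responsive), 3,000 cells/well, co-treated with 3.0 uM nilutamide final. Compounds at 15 concentrations, 16 hr at 37C without CO2. Luciferase luminescence read after 30 min with ONE-Glo.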

[8] = qHTS assay to identify small molecule antagonists of the estrogen receptor beta (ER-beta) signaling pathway - cell viability counter screen (AID 1259382); further: series mostly up to about 92 µM; nearly all actives have a fitted effect of over 55% in size
Summary of the method: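 ER-beta-UAS-bla HEK293T cells in 2% charcoal-stripped FBS medium, treated with compound plus 1 nM 17-beta-estradiol for 16 h at 37C. Viability read by CellTiter-Glo luminescence after 30 min at room temperature in the same wells.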

[9] = target: Estrogen receptor (Homo sapiens) (UniProt P03372); assay: qHTS assay to identify small molecule agonists of the estrogen receptor alpha (ER-alpha) signaling pathway in the presence of an antagonist (AID 1259383; calls by dose curve; further: top concentration of the series differs between compounds; nearly all actives have a fitted effect of over 15% in size)
Estrogen receptor (Homo sapiens), sequence (P03372 whole entry, looked up): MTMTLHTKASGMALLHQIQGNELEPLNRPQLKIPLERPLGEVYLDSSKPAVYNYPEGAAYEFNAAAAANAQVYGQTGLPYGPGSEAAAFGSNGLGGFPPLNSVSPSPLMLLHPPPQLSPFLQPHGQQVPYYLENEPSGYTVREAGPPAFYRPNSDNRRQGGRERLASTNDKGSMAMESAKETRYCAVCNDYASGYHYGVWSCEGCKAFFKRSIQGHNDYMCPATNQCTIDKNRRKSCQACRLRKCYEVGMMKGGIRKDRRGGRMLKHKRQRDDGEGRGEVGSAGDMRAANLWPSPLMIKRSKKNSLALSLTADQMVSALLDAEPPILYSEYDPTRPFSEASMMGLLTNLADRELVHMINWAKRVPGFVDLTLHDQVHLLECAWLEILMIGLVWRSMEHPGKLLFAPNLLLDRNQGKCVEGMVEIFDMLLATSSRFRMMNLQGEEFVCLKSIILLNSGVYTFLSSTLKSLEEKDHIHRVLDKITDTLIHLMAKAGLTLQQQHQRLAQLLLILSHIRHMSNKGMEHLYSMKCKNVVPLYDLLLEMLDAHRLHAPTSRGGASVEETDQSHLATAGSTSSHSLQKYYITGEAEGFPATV
Summary of the method: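 VM7Luc4E2 cells express endogenous full-length ER-alpha with an ERE-luciferase reporter and were hormone-deprived for 5 days. Compounds at 15 concentrations were added with 10.0nM ICI-182,780 for 22hr at 37C. Luminescence was read with ONE-Glo.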

[10] = qHTS assay to identify small molecule agonists or antagonists of the thyroid stimulating hormone receptor (TSHR) signaling pathway - wild type cell line counter screen (AID 1259384; calls by dose curve)
Summary of the method: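 Wild-type HEK293 cells were plated 18 h at 37 C/5% CO2, pin-dosed with compound plus Ro20-1724 medium, held 30 min at room temperature, then given cAMP-d2 and anti-cAMP-cryptate; fluorescence was read after 1 h. Fifteen concentrations, triplicate.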

[11] = target: Thyrotropin receptor (Homo sapiens) (UniProt P16473); assay: qHTS assay to identify small molecule antagonists of the thyroid stimulating hormone receptor (TSHR) signaling pathway (AID 1259385; calls by dose curve; further: nearly all actives have a fitted effect of over 20% in size)
Thyrotropin receptor (Homo sapiens), sequence (P16473 whole entry, looked up): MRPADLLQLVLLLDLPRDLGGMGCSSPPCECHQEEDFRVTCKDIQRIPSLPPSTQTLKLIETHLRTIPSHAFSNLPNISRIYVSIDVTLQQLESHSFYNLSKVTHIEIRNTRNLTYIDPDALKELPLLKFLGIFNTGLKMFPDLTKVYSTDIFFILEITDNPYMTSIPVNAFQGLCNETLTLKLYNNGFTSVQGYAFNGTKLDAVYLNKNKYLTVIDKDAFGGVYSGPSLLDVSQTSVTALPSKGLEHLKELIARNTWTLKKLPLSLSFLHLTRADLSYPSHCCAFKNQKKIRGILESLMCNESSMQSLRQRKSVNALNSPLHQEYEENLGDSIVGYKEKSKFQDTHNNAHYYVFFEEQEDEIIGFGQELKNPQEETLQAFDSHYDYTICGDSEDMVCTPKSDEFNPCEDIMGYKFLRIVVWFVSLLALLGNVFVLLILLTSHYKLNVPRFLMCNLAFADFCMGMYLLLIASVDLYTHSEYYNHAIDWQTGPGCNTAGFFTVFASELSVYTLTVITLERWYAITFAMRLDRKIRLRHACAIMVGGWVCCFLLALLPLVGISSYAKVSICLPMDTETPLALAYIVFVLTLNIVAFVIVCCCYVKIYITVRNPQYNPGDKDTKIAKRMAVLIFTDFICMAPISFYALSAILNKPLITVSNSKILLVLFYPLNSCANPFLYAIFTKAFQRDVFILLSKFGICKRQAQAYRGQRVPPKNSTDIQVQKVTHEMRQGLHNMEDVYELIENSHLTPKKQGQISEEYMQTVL
Summary of the method: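 TSHR-HEK293 cells were plated and held 18 h at 37C/5% CO2, then given compound plus Ro20-1724 and stimulated with TSH at 1.5 ng/mL final. After 30 min at room temperature, cAMP was detected with cAMP-d2/anti-cAMP-cryptate (1 h) by fluorescence.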

[12] = target: Progesterone receptor (Homo sapiens) (UniProt P06401); assay: qHTS assay to identify small molecule agonists of the progesterone receptor (PR) signaling pathway (AID 1346784; calls by dose curve; further: nearly all actives have a fitted effect of over 30% in size)
Progesterone receptor (Homo sapiens), sequence (P06401 whole entry, looked up): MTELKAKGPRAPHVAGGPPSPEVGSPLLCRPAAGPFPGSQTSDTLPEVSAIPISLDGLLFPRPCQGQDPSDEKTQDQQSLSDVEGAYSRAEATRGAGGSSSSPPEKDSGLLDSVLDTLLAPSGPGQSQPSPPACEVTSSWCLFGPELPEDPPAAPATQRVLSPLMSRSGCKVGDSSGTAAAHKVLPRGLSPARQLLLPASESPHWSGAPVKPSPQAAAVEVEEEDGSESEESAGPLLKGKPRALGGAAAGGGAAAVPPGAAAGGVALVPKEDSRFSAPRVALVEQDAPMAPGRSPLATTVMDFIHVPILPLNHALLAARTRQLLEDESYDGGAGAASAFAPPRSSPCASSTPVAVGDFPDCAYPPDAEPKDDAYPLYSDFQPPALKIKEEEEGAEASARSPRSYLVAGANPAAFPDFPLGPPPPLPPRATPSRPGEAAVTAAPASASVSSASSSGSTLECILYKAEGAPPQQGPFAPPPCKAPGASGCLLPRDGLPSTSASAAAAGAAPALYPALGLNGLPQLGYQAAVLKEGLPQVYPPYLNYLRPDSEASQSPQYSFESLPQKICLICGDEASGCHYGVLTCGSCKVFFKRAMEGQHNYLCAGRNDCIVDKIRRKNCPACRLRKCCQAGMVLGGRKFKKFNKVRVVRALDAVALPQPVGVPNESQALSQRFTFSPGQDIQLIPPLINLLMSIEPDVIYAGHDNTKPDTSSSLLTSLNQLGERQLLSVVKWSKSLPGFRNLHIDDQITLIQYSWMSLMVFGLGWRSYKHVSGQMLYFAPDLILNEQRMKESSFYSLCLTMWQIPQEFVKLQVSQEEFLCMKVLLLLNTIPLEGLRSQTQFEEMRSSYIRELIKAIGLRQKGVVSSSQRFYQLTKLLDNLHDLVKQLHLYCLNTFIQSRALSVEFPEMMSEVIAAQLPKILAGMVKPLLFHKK
Summary of the method: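 Agonist qHTS: compounds pinned onto 3,000 PR-UAS-bla HEK 293T cells per well in charcoal-stripped serum medium, 16hr at 37C, then beta-lactamase activity measured by LiveBLAzer FRET fluorescence after 2 hours at room temperature.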

[13] = target: Progesterone receptor (Homo sapiens) (UniProt P06401); assay: qHTS assay to identify small molecule antagonists of the progesterone receptor (PR) signaling pathway (AID 1346795; active means well fitted inhibition curve with a large enough effect in the signal ratio in the repeat runs, not every such curve was filed as active; the % refers to the signal ratio)
Summary of the method: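 Antagonist mode with agonist R5020 at 1 nM final and 16 hr incubation at 37C. Reporter was beta-lactamase driven by UAS in HEK293T (PR-UAS-bla), 2% charcoal-stripped serum; signal from LiveBLAzer FRET substrate, 2 hr at room temperature.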

[14] = qHTS assay to identify small molecule antagonists of the progesterone receptor (PR) signaling pathway - cell viability counter screen (AID 1346798); further: series mostly up to about 92 µM; nearly all actives have a fitted effect of over 50% in size
Summary of the method: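 Cytotoxicity read as CellTiter-Glo luminescence (30 min, room temperature) in the same wells as the beta-lactamase readout. HEK293T PR-UAS-bla cells in charcoal-stripped 2% FBS received compound and R5020, then 16 h at 37C, 5% CO2.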

[15] = qHTS assay to identify small molecule agonists of the progesterone receptor (PR) signaling pathway - cell viability counter screen (AID 1346799; calls by dose curve; further: nearly all actives have a fitted effect of over 45% in size)
Summary of the method: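 Cytotoxicity measured by CellTiter-Glo luminescence (30 min, RT) in the same wells as the PR beta-lactamase agonist read. Those HEK293T cells had 16 h compound treatment at 37 C in 2% charcoal-stripped FBS medium.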

[16] = qHTS assay to identify small molecule antagonists of the TGF-beta/Smad signaling pathway - cell viability counter screen (AID 1346824); further: nearly all actives have a fitted effect of over 50% in size
Summary of the method: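 SBE-bla HEK 293T cells were plated overnight at 37 C, then given compounds in DMSO plus TGF-beta1 (added as 0.25 ng/mL solution) for 5 hr. After the bla read, CellTiter-Glo was added to the same wells and luminescence read after 30 min at room temperature.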

[17] = qHTS assay to identify small molecule antagonists of the sonic hedgehog signaling (Shh) pathway (AID 1259369; calls by dose curve; further: nearly all actives have a fitted effect of over 45% in size)
Summary of the method: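 NIH/3T3-derived Gli1-Luc reporter cells plated 4 h, dosed with compound, then stimulated with conditioned medium for 24 h at 37 C. Firefly luciferase luminescence read after 30 min with detection reagent at room temperature.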

[18] = qHTS assay to identify small molecule agonists of the estrogen receptor alpha (ER-alpha) signaling pathway in the presence of an antagonist - cell viability counter screen (AID 1259386);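 further: series mostly up to about 92 µM; cells exposed to compounds for 22 h at 37 °C before the viability read; nearly all actives have a fitted effect of over 30% in size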
Summary of the method: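 Cell viability in VM7Luc4E2 cells (endogenous full-length ER-alpha) measured by CellTiter-Fluor fluorescence in the same wells as the luciferase screen. Cells pre-cultured 5 days in charcoal-stripped serum, then treated 22 h with compounds at 15 concentrations plus 10.0nM ICI-182,780.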

[19] = target: Estrogen receptor beta (Homo sapiens) (UniProt Q92731); assay: qHTS assay to identify small molecule antagonists of the estrogen receptor beta (ER-beta) signaling pathway (AID 1259378; active means well fitted inhibition curve with a large enough effect in the signal ratio in the repeat runs, not every such curve was filed as active; the % refers to the signal ratio)
Summary of the method: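 ER-beta-UAS-bla HEK293T (GripTite) cells in 2% charcoal-stripped FBS medium were preincubated 6 hr at 37C, dosed with compound, then stimulated with 1 nM E2 (final) for 16 hr; beta-lactamase reporter read by B/G FRET fluorescence after 2 hr substrate loading.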

Measured: Potency

CCO[Si](CC)(OCC)OCC
not listed: [17] | [18] | [19]
inactive: all other assays above

CC(O)CC(C)O (stereo not drawn)
not listed: [4] | [7] | [9] | [10] | [14] | [19]
inactive: all other assays above

C=CC(=O)OCC1CCCO1 (stereo not drawn)
not listed: [7] | [13] | [19]
inactive: all other assays above

CCCCCC(C)O (stereo not drawn)
not listed: [4] | [7] | [13] | [19]
inactive: all other assays above

CN(C)C(C)(C)CO
not listed: [4] | [7] | [16] | [17]
inactive: all other assays above

CN(C)CCOC(=O)C(c1ccccc1)C1(O)CCCC1 (stereo not drawn)
not listed: [1] | [7] | [9]
inactive: all other assays above

C=CCCCC
not listed: [4] | [7] | [9] | [17] | [19]
inactive: all other assays above

CCCCOCCOC(=O)COc1ccc(Cl)cc1Cl
not listed: [7] | [14] | [19]
inactive: all other assays above

CCOc1cccc(N)c1
not listed: [1] | [7] | [18]
inactive: all other assays above

O=NN(CCCl)C(=O)NC1CCCCC1
not listed: [7] | [9] | [11] | [15] | [19]
inactive: all other assays above

COC(=O)c1ccccc1C(=O)O
not listed: [7] | [17]
inactive: all other assays above

COC(C)(OC)OC
not listed: [4] | [15] | [19]
inactive: all other assays above

COc1cc2c(cc1OC)CN(C(=O)[C@H](C)N[C@@H](CCc1ccccc1)C(=O)O)[C@H](C(=O)O)C2
not listed: [7] | [14] | [18]
inactive: all other assays above

CO[Si](CCCn1c(=O)n(CCC[Si](OC)(OC)OC)c(=O)n(CCC[Si](OC)(OC)OC)c1=O)(OC)OC
not listed: [4] | [7] | [8] | [9] | [17] | [18] | [19]
inactive: all other assays above

CCN(CC)CCN
not listed: [6] | [7] | [19]
inactive: all other assays above

COP(=O)(O)OP(=O)(O)OC
not listed: [7] | [9] | [19]
inactive: all other assays above

COC(=O)c1cccc(Cl)c1
not listed: [2] | [7] | [9] | [10] | [11]
inactive: all other assays above
